ST2 inh: IL1RL1 inhibition. Q01638. AlphaLISA ST2-Fc/biotin-IL-33 interaction, 1 h. inhibition, % for hits at 17 µM. hit rate 2.3% among 78,000. AID 1259354; in the data active = inhibition above about 30%
Target sequence (Q01638 whole entry, looked up): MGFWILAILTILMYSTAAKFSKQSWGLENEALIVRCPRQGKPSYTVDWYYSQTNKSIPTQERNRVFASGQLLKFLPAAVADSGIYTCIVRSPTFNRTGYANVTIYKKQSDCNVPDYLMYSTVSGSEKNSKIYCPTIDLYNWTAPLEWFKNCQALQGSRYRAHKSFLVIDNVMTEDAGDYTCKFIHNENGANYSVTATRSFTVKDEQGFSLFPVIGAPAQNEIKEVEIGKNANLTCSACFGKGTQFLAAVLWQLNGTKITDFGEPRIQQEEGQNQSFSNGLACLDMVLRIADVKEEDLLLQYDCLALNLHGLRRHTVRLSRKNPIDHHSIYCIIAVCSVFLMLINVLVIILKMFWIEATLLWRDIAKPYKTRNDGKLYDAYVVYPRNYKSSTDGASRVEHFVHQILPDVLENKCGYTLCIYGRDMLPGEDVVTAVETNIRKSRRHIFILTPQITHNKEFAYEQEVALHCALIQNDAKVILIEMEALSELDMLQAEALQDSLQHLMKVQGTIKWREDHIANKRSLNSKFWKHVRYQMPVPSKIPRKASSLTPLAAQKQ
Starred values were filed as active, the others as inactive. Shown is part of a subset that was picked to be rich in hits.

For Cc1ccccc1CSC1=NCCN1C(=O)c1cc2ccccc2o1 the results were ST2 inh inactive.
Screening CCN(CC)CC(=O)N1CCN2C(=O)CNC(=O)C2C1 (configuration not stated) returned ST2 inh inactive.
`Cc1ccc2c(c1)c1c(n2CCN2C(=O)c3ccccc3C2=O)C(=O)CCC1` gave ST2 inh inactive.
Screening CC1=NN(c2cccc(Br)c2)C(=O)/C1=C\c1ccc(-c2cccc([N+](=O)[O-])c2)o1 returned ST2 inh inactive.
COC(=O)c1cc(C[C@H]2CNCC[C@H]2CC(=O)O)no1 was read as ST2 inh 77.0%*.
CC(NC(=O)c1ccccc1C(=O)NC(C)c1ccccc1)c1ccccc1 (configuration not stated) was read as ST2 inh inactive.
For COc1cc2c(C(=O)NCCCN3CCN(C)CC3)cn(CC(C)C)c(=O)c2cc1OC the results were ST2 inh inactive.
Screening Cc1c(Cl)ccc2c1=NC(=O)C=2c1sc(Nc2ccc(Br)cc2)nc1O returned ST2 inh inactive.
Screening CCC1(CC)C(=O)N=C(N)NC1=O returned ST2 inh inactive.
`N#CC1=C(N)Oc2n[nH]c(-c3ccccc3)c2C1c1ccc(Br)s1` (configuration not stated) gave ST2 inh inactive.
For CCC(=O)N1CCc2cc(Br)cc(S(=O)(=O)NCCc3ccc(Cl)cc3)c21 the results were ST2 inh inactive.
Screening Cc1ccnc(NC(c2ccc(N(C)C)cc2)c2ccc3cccnc3c2O)c1 (configuration not stated) returned ST2 inh 32.0%*.
For O=c1/c(=C/c2ccc(-c3cccc([N+](=O)[O-])c3)o2)sc2nc3ccccc3n12 the results were ST2 inh inactive.
Screening O=C(COc1ccccc1[N+](=O)[O-])Nc1cc(Cl)c(Cl)cc1Cl returned ST2 inh inactive.
For Cn1cc(CN2C[C@@H]3C[C@H](C2)c2ccc(NC(=O)c4ccc(F)cc4)c(=O)n2C3)c2ccccc21 the results were ST2 inh inactive.
Cc1cccc(-c2noc([C@@H]3C[C@@H](O)CN3Cc3cccs3)n2)c1 was read as ST2 inh inactive.
`O=C(c1ccc([N+](=O)[O-])cc1)c1ccc(Cl)c(Cl)c1` gave ST2 inh 58.0%*.
`O=c1oc(-c2cc([N+](=O)[O-])ccc2Cl)nc2ccc(Br)cc12` gave ST2 inh inactive.
For N=C1S/C(=C\c2ccc(-c3ccc([N+](=O)[O-])cc3)o2)C(=O)N1c1nccs1 the results were ST2 inh 34.0%*.
Screening Cc1cccc(N(CC(=O)NCCCc2cccnc2)S(C)(=O)=O)c1 returned ST2 inh inactive.
Screening O=C(Nc1ccc(Cl)cc1)c1cnn2c(C(F)(F)F)cc(-c3ccco3)nc12 returned ST2 inh inactive.
For Cn1cnc2cc(NCc3ccc(Br)cc3)ccc21 the results were ST2 inh inactive.
`COc1ccc(C(=O)ON=C2C(C)=CC(=O)C=C2C)cc1` gave ST2 inh 52.0%*.
For CC1CCN(CCOCCOc2cccc(Br)c2)CC1 the results were ST2 inh inactive.
Cc1ccc(C2CC(c3ccc(Br)cc3)Nc3nc(N)nn32)cc1 (configuration not stated) was read as ST2 inh inactive.
Clc1ccc(C2C=C(c3ccccc3)Nc3nnnn32)c(Cl)c1 (configuration not stated) was read as ST2 inh inactive.
For CCC(=O)Nc1c2c(nn1-c1ccc(C)cc1)CSC2 the results were ST2 inh inactive.
Screening CC1(C)CC(=O)C2=C(C1)Nc1sc(C#N)c(N)c1C2c1ccccc1 (configuration not stated) returned ST2 inh 33.0%*.
Screening Cc1noc(C)c1COc1ccc(C(=O)N[C@@H]2CN(C(=O)Nc3ccccc3)CCC[C@H]2O)cc1 returned ST2 inh inactive.
Screening COc1ccc(-c2noc([C@@H]3C[C@@H](O)CN3Cc3cccc(C#N)c3)n2)cc1 returned ST2 inh 58.0%*.
Cc1ccc(OCCCCN2CCCC2)c(C)c1 was read as ST2 inh inactive.
For Cc1ccccc1Cc1c(C)nc2nc(SCC(=O)NC3CCCC3)nn2c1C the results were ST2 inh inactive.
CCCCn1c(=N)n(CCOc2ccc(C)cc2)c2ccccc21 was read as ST2 inh inactive.
`CC(C)C(C(=O)NC1CCCCC1)N1C(=O)c2ccccc2C1=O` (configuration not stated) gave ST2 inh inactive.
`Oc1oc(-c2ccccc2)nc1C=Nc1ccc(Br)cn1` gave ST2 inh inactive.
For COc1cc(/C=C2/C(=O)NN(c3ccc(C)c(Cl)c3)C2=O)ccc1OCc1ccccc1 the results were ST2 inh 48.0%*.
For NC(=O)C(=O)NC1CCCN(Cc2ccc(F)cc2)C1 (configuration not stated) the results were ST2 inh inactive.
For CCCC1(O)CC(C(=O)OC)=NN1C(=O)c1ccccc1 (configuration not stated) the results were ST2 inh inactive.
CN1CCOc2cc(C(=O)NCc3nnc(-c4ccccc4)o3)ccc21 was read as ST2 inh inactive.
Screening O=S(=O)(c1ccc(-c2csc(=Nc3ccccc3)n2CCCO)cc1)N1CCOCC1 returned ST2 inh 39.0%*.
CCOc1ccccc1N1C(=O)CC(Nc2ccc(N3CCOCC3)cc2)C1=O (configuration not stated) was read as ST2 inh 51.0%*.
c1ccc(CCNc2nc(-c3cccnc3)nc3ccccc23)cc1 was read as ST2 inh inactive.
For CCOC(=O)C1=C(c2ccccc2)NC(SCC(N)=O)=C(C#N)C1c1ccccc1Cl (configuration not stated) the results were ST2 inh inactive.
`O=C(NCc1cccs1)c1ccc(Cl)cc1[N+](=O)[O-]` gave ST2 inh inactive.
`C=C1CC[C@H]2[C@@H](/C=C(\C)C(=O)[C@@]3(OC(C)=O)C[C@H](C)[C@H](OC(C)=O)[C@@H]3[C@H]1OC(C)=O)C2(C)C` gave ST2 inh inactive.
CCC1c2cccn2CCN1C(=O)c1coc2c1C(=O)CCC2 (configuration not stated) was read as ST2 inh inactive.
Screening CCn1cnc2cc(NCc3cccc(OC)c3)ccc21 returned ST2 inh inactive.
For Cc1nc2ccccc2c2nc(NC(=O)c3sc4ccccc4c3Cl)nn12 the results were ST2 inh inactive.
Screening O=S(=O)(N=C(Nc1cccc(O)c1)c1ccccc1)c1ccc(Cl)cc1 returned ST2 inh inactive.
`Nc1nc2n(n1)C(c1ccccc1)C=C(c1ccccc1)N2` (configuration not stated) gave ST2 inh inactive.
Screening O=[N+]([O-])c1c(Cl)ncnc1N1CCCCC1 returned ST2 inh inactive.
For Cn1c(=O)n(C)c2cc(N=Cc3cc(Br)ccc3O)ccc21 the results were ST2 inh 31.0%*.
For O=C1OC(c2ccccc2)OC(=O)C1=Cc1ccc(-c2cc(C(=O)O)ccc2Cl)o1 (configuration not stated) the results were ST2 inh inactive.
Screening OC1CCN(C2CCN(Cc3cccc4[nH]ccc34)CC2)CC1 returned ST2 inh inactive.
For Cn1c(/C=C/c2ccc(Br)cc2)nc2ccccc2c1=O the results were ST2 inh inactive.
CNC(=O)CCS(=O)(=O)Cc1ccc(Cl)cc1 was read as ST2 inh inactive.
`CC(=O)c1cc2c(N)c(C(=O)c3ccc(Cl)cc3)sc2nc1C` gave ST2 inh 38.0%*.
For CCOc1ccc(NC(=O)c2oc3ccccc3c2NC(=O)c2ccco2)cc1 the results were ST2 inh inactive.
For CCn1cc(C(=O)N2CC(C)CC(C)C2)c2cc(OC)c(OC)cc2c1=O (configuration not stated) the results were ST2 inh inactive.
`COc1ccccc1C1CN(CC(=O)NCC2(c3ccccc3)CCOCC2)Cc2ccccc2O1` (configuration not stated) gave ST2 inh inactive.

From PubChem
